# High-throughput results (PubChem)
# RGS16-Gao HTS = modulators of RGS16 binding to Galphao, primary screen, biochemical, human proteins, multiplexed bead flow cytometry. Regulator of G-protein signaling 16 (Homo sapiens) + Guanine nucleotide-binding protein …. bead-based flow cytometry RGS16-Galphao binding, fluorescence; actives lie on both sides. binding response (% of control), % at 10 µM. 220,000 tested, 0.38% active. AID 1441, 2008;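 further: Galphao activated by GDP with aluminum fluoride before binding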
# RGS7-Gao reg = RGS7-Galphao binding modulators, primary screen, biochemical, multiplexed bead flow cytometry; actives lie on both sides; Guanine nucleotide-binding protein G(o) subunit alpha (Homo sapiens), P09471; 220,000 tested, 0.35% active; binding response (% of control), % at 10 µM; AID 1439, 2008; in the data active means binding response below about 49% or above about 150%; inconclusive means no clear call, values can overlap the other calls; inactive means in between;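 further: fluorescent Galphao held in activated GDP-AlF4 state binding bead-coupled RGS7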
# GSH bead fluor = compound fluorescence on glutathione beads, profiling panel, artefact control, biophysical, 488/530 nm, flow cytometry; GSH beads flow cytometry, compound fluorescence 488/530 nm; hits give high values; fluorescence (KMESF) at 10 µM; 190,000 tested, 0.25% active; AID 1776, 2009; in the data active means fluorescence above about 89;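 further: glutathione beads carrying GST-tagged Bcl family fusion proteins plus one bare bead set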
# RGS8-Gao = RGS8-Galphao binding modulators, primary screen, biochemical, multiplexed bead flow cytometry; 220,000 tested, 0.34% active; Guanine nucleotide-binding protein G(o) subunit alpha (Homo sapiens), P09471; AID 1423, 2008; actives lie on both sides; response (percent of control binding), % at 10 µM; in the data active means response below about 60% or above about 140%; inactive means in between;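 further: Galphao activated as the GDP aluminium fluoride complex binding bead-coupled RGS8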
# Avidin bead fluor = green autofluorescence of compounds with avidin beads – biophysical, 488/530 nm, flow cytometry, artefact control, profiling panel; fluorescence (KMESF) at 10 µM; compound fluorescence 488/530 nm; hits give high values; AID 1775, 2009; 220,000 tested, 0.38% active; in the data active means fluorescence above about 47
# RGS4-Gao reg = modulators of RGS4 binding to Galphao, primary screen, biochemical, multiplexed bead flow cytometry; 220,000 tested, 0.33% active; binding response (% of control), % at 10 µM; actives lie on both sides; in the data active means binding response below about 49% or above about 150%; inactive means in between;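 further: fluorescent Galphao activated with aluminum fluoride binding bead-coupled RGS4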
# RGS-Gao = modulators of RGS–Galpha-o binding, primary screen, biochemical, multiplexed beads, flow cytometry, RGS4/7/8/16/19; shares compounds with RGS16-Gao HTS; multiplexed bead flow cytometry; RGS4–Galpha-o binding response, % at 10 µM; 1,600 tested, 99% active; AID 1504, 2009;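 further: fluorescently labeled Galpha-o bound to GDP with aluminium fluoride binding biotinylated RGS beads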
# Target sequence (P09471 whole entry, looked up): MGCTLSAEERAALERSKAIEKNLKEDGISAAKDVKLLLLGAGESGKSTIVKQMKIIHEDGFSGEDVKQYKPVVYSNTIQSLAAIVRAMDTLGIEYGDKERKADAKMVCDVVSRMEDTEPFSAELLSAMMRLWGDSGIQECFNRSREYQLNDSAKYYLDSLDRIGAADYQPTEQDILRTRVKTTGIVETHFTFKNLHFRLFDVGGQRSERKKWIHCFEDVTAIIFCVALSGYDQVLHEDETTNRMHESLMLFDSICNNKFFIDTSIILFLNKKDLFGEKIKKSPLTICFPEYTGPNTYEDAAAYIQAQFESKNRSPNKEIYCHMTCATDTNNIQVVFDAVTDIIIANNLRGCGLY
# Target sequence (P49798 whole entry, looked up): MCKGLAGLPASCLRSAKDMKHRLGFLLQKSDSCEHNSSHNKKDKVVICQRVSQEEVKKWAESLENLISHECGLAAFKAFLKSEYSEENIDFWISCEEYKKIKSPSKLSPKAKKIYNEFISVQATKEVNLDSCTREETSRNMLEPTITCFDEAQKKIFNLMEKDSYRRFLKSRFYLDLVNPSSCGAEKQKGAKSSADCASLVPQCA
# Biotin-avidin = disruption of biotin probe capture by avidin, counter-screen for RGS protein interaction modulators, biochemical, flow cytometry, bead-based; shares compounds with RGS16-Gao HTS; streptavidin beads, fluorescein-biotin binding; inhibition, % at 10 µM; 1,700 tested, under 10 active; AID 1783, 2009;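 active means inhibition above 50%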;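 further: median green fluorescence of gated singlet beads compared with DMSO control wells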
# RGS8-Gao single = RGS8-Galphao binding modulators, confirmation, biochemical, multiplexed bead flow cytometry, single concentration; shares compounds with RGS16-Gao HTS; bead-based flow cytometry RGS8-Galphao binding, fluorescence; actives lie on both sides; binding response (% of control), % at 10 µM; 1,700 tested, 3% active; in the data active means binding response below about 72% or above about 130%; inactive means in between;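 further: Galphao activated as GDP AlF4 complex before binding bead RGS8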
# RGS7-Gao confirm = RGS7-Galphao binding modulators, confirmation, biochemical, multiplexed bead flow cytometry, single concentration | shares compounds with RGS16-Gao HTS | AID 1837, 2009 | bead-based flow cytometry RGS7-Galphao binding; actives lie on both sides | response (percent of control binding), % at 10 µM | 1,700 tested, 7.8% active; in the data active means response below about 75% or above about 130%; inactive means in between;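 further: fluorescent Galphao activated with GDP and aluminum fluoride binding bead-coupled RGS7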
# RGS16-Gao single = modulators of RGS16-Galphao protein binding, confirmation, biochemical, single concentration, multiplexed bead flow cytometry; shares compounds with RGS16-Gao HTS; bead-based flow cytometry; actives lie on both sides; response (% of control binding), % at 10 µM; 1,700 tested, 4% active; AID 1838, 2009; in the data active means response below about 74% or above about 130%; inactive means in between;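 further: Galphao activated as the GDP aluminium fluoride complex binding bead-coupled RGS16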
# RGS4-Gao confirm = modulators of RGS4-Galphao protein binding, confirmation, biochemical, single concentration, multiplexed bead flow cytometry; shares compounds with RGS16-Gao HTS; actives lie on both sides; binding response (% of control), % at 10 µM; 1,700 tested, 4% active; AID 1840, 2009; in the data active means binding response below about 74% or above about 130%; inactive means in between
# RGS19-Gao single = regulators of RGS19-Galphao binding, confirmation, biochemical, single point, multiplexed bead flow cytometry; shares compounds with RGS16-Gao HTS; AID 1841, 2009; bead-based flow cytometry RGS19-Galphao binding; actives lie on both sides; response (percent of control binding), % at 10 µM; 1,700 tested, 5% active; in the data active means response below about 50% or above about 160%; inactive means in between
# Numbers stand for hits; . = inactive; ? = inconclusive; / = no result shown; [ ] = another dose, or the depositor's remark. A selection: hits, their analogues and other compounds. The true share with any hit is near 1.2%. Unless noted, how the calls were made is not given here.
SMILES,RGS16-Gao HTS,RGS7-Gao reg,GSH bead fluor,RGS8-Gao,Avidin bead fluor,RGS4-Gao reg,RGS-Gao,Biotin-avidin,RGS8-Gao single,RGS7-Gao confirm,RGS16-Gao single,RGS4-Gao confirm,RGS19-Gao single
Cc1ccc(-n2ncc3c(=O)[nH]c(SCC(=O)N4CCC(C)CC4)nc32)cc1C,185[activator],.,.,.,.,.,112,.,.,.,.,.,.
O=C(CCC(=O)Nc1ccccc1)NNC(=O)c1cccs1,.,.,.,.,.,.,/,/,/,/,/,/,/
Cc1cc(NC(=O)CSc2nnc(-c3ccco3)o2)no1,/,.,.,.,/,.,/,.,.,.,.,.,.
CCCNC(=O)CN1C(=O)NC2(CCCc3cc(OC)ccc32)C1=O (stereo not drawn),.,.,.,148[activator],.,.,108,/,/,/,/,/,/
Cc1onc(-c2ccccc2Cl)c1C(=O)c1ccccc1,-16,?,/,7.7,.,-28,/,.,.,.,.,.,.
NCCSc1c(-c2ccc(Cl)cc2)[nH]c2ccccc12,.,?,/,.,.,.,/,/,/,/,/,/,/
Cc1ccc(S(=O)(=O)NCC2CCC(C(=O)NCc3ccc4c(c3)OCO4)CC2)cc1 (stereo not drawn),.,/,.,/,/,.,/,.,.,.,.,.,.
Cc1nn(-c2ccc(F)cc2)c2sc(C(=O)OC3CCOC3=O)cc12 (stereo not drawn),/,/,.,/,/,/,/,.,.,.,.,.,.
COc1ccc(CNC(=O)NCc2ccc(OC)c(OC)c2)cc1OC,.,157[activator],.,.,64,.,115,.,.,.,.,.,.
CNC(=O)CN(C)S(=O)(=O)c1ccc(OC)c(Cl)c1,17,19,.,16,.,25,/,.,.,.,.,.,.
CCCn1c(NCc2c[nH]c3ccccc23)nc2ccccc21,.,.,.,143[activator],.,.,104,.,.,.,.,.,.
Cc1ccc(S(=O)(=O)N(C)C)cc1NC(=O)COC(=O)/C=C/c1ccc2c(c1)OCO2,.,.,.,.,.,.,/,/,/,/,/,/,/
CN1CC(c2ccccc2)C(c2ccc(Cl)cc2)=N1 (stereo not drawn),.,.,.,.,.,.,/,/,/,/,/,/,/
CCN1CCN(Cc2cc(=O)oc3ccc(Cl)cc23)CC1,.,.,.,144[activator],.,.,108,.,.,.,.,.,.
O=c1c2ccccc2sn1-c1cc(S(=O)(=O)N2CCOCC2)ccc1N1CCCC1,-21,.,.,41,.,.,86,.,38,.,10,.,4.4
